System: HL-1
Assay: protection of cardiomyocytes from stress damage, SAR follow-up, cell-based, panel, H9c2 and HL-1, ATP luminescence, set 2 (AID 651871);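 further: cells exposed to stressor for 2 h before ATP readout; reference of the scale not given here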
Details: H9c2/HL-1 cardiomyocytes, 2-deoxyglucose stress, with 2-deoxyglucose, run 14, at 39.5 µM (top of the series)

## COc1ccc2c(c1OC)C(=O)N1c3ccccc3C(=O)N(Cc3cccc(Cl)c3Cl)C21 (stereo unspecified)
  activity (protection/inhibition): 31.8%

— PubChem BioAssay AID651871 (Sanford-Burnham Center for Chemical Genomics, 2012)
